# Bioassay records deposited in PubChem BioAssay by National Center for Advancing Translational Sciences (NCATS).
# An excerpt weighted towards active compounds, which were near 19% of everything screened.
# HepG2 tox: qHTS for Inhibitors of TGF-b: Cytotox Counterscreen. HepG2 CAGA-GFP viability, ATP luminescence, 18 h. 0.76% of 410,000 active. Potency, µM (highest dose often 46.1 µM), without a hit: at the top dose activity change, negative = cytotoxicity, most hits filed as cytotoxic. AID 588856, 2011; also: potency is read from the fitted curve at half-maximal effect
#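 HepG2 CAGA-GFP cells (1000/well, DMEM with 1% FBS) received compound, then TGF-beta at 500 pg/mL final, and were incubated 18 hours at 37 degrees C. Viability was read by CellTiter-Glo luminescence. Media-only wells were set as complete cell-killing and DMSO as no toxicity.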
# TDP1 inh: qHTS Assay for Inhibitors of Tyrosyl-DNA Phosphodiesterase (TDP1); recombinant TDP1, AlphaScreen DNA substrate cleavage; Potency, µM (highest dose often 130 µM), without a hit: top-dose activity change, negative = inhibition, usual class: inhibitors; AID 485290, 2010; Tyrosyl-DNA phosphodiesterase 1 (Homo sapiens), Q9NUW8; 0.28% of 350,000 active; also: potency is read from the fitted curve at half-maximal effect; % is scaled to controls: 0 for no effect and ±100 for the full control effect; nearly all actives have a fitted effect of over 40% in size
# Target sequence (Q9NUW8 whole entry, looked up): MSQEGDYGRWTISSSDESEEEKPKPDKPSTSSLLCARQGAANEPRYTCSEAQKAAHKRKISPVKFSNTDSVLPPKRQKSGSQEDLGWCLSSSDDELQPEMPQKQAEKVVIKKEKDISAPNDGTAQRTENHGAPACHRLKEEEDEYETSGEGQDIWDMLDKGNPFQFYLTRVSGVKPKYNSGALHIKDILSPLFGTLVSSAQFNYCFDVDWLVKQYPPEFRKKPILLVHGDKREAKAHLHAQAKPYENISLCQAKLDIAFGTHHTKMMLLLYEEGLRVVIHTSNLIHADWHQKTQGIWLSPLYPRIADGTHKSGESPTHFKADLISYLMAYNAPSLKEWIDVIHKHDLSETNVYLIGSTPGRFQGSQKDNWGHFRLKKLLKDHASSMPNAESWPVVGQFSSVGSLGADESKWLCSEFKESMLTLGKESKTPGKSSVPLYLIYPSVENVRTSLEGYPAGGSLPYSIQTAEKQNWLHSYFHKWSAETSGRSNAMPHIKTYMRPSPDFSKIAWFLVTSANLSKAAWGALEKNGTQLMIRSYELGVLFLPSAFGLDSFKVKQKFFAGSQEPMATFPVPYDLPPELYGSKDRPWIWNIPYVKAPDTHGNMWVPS
#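 Recombinant E. coli-expressed Tdp1 (1 nM) preincubated with compound 15 min at RT, then 5'-biotin/3'-phosphotyrosine-FITC DNA substrate (15 nM) added for 5 min. AlphaScreen beads (10 ug/ml) added, 10 min RT; tyrosine-FITC cleavage read as signal loss.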
# IL-1B inflam inh: qHTS for Inhibitors of Inflammasome Signaling: IL-1-beta AlphaLISA Primary Screen; AID 743279, 2014; THP-1 LPS/ATP IL-1B secretion, AlphaLISA, 16 h; hits give low values; activity change, % at 57.5 µM; 4.7% of 360,000 active; in the data active = activity change below about -50%; inconclusive = mostly about -30% to -49%; also: % is scaled to controls: 0 for no effect and ±100 for the full control effect
#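 THP-1 cells pretreated 1 hr with compounds (up to 57.5 uM final), then stimulated with LPS (250 ng/mL final) plus ATP (1.25 mM final); secreted IL-1B measured by AlphaLISA after 16 hr, decreased signal indicating inhibition.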
# TGFb inhibitor: qHTS for Inhibitors of TGF-b; HepG2 CAGA-GFP TGF-b/SMAD3 reporter, GFP fluorescence, 18 h; TGF-beta stimulated, 500 pg/mL final; Potency, µM (doses to about 46.1 µM), without a hit: at the top dose activity, negative = inhibition, actives largely listed as inhibitors; 1.2% of 410,000 active; also: potency is read from the fitted curve at half-maximal effect; % is scaled to controls: 0 for no effect and ±100 for the full control effect; nearly all actives have a fitted effect of over 65% in size
#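 HEPG2 CAGA-GFP cells (1000/well, DMEM with 1% FBS) were pre-incubated 2 h at 37 degrees C, given compound by pin tool, then stimulated with TGF-beta at 500 pg/mL final for 18 h before per-cell GFP fluorescence imaging.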
# TDP1 cell CPT: qHTS for Inhibitors of human tyrosyl-DNA phosphodiesterase 1 (TDP1): qHTS in cells in presence of CPT; Potency, µM (doses to about 46.2 µM), inactives show at the highest dose activity change, negative = growth inhibition, hits mostly inhibitors; 12% of 420,000 active; AID 686979, 2013; chicken DT40 Tdp1-/-;hTDP1 cells + 20 nM CPT, ATP luminescence, 48 h; also: potency is read from the fitted curve at half-maximal effect; % is scaled to controls: 0 for no effect and ±100 for the full control effect; nearly all actives have a fitted effect of over 55% in size
#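 Cell growth measured by CellTiter-Glo luminescence after a minimum 48 h, 37 C compound exposure with 20 nM CPT in Tdp1-knockout DT40 cells stably expressing hTDP1, seeded 400/well; qHTS titration format.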
# DT40 TDP1 no CPT: qHTS for Inhibitors of human tyrosyl-DNA phosphodiesterase 1 (TDP1): qHTS in cells in absence of CPT; DT40 Tdp1-/- hTDP1 cells, no CPT, ATP luminescence, 48 h; Potency, µM (top dose mostly 46.2 µM), for the others: at the top dose activity change, negative = growth inhibition, actives largely listed as inhibitors; 15% of 420,000 active; AID 686978, 2013; also: potency is read from the fitted curve at half-maximal effect; % is scaled to controls: 0 for no effect and ±100 for the full control effect; nearly all actives have a fitted effect of over 55% in size
#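 Growth of hTDP1-complemented DT40 Tdp1-knockout cells is measured by ATP luminescence after at least 48 hr compound exposure at 37 °C, with DMSO substituting for the 20 nM CPT used in the parallel screen.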
# * hit, by the source's call; u = inconclusive; x = not tested or not shown; ! = not active in a repeat; [ ] = dose if it differs, or a comment. Unless noted, calls follow the shape of the dose curve; as a rule, active = well fitted curve in the direction sought with a large enough effect; inconclusive = small, poorly fitted or top-dose-only effect, or another doubt; inactive = no such curve, though single readings can be large; an effect the other way counts as inactive or inconclusive.
SMILES,HepG2 tox,TDP1 inh,IL-1B inflam inh,TGFb inhibitor,TDP1 cell CPT,DT40 TDP1 no CPT
CCNCC,x,4%,x,x,x,x
CCOc1ccc(C(C)=O)cc1Cn1ccsc1=N,-22%,x,-3,-23%,-7%,-22%
CCc1ccc(NC(=O)c2ccc3oc(=O)n(Cc4ccccc4)c3c2)cc1,-21%,1%,x,u,u,18µM*
CCCCn1c(O)c(C(CC)=NC(C)c2ccccc2)c(=O)[nH]c1=O (stereo not drawn),-9%,1%,41,-33%,u,26µM*
CCN(CC)C(=O)c1ccc(NC(=O)Cn2nc(-c3ccc(C)cc3)c3ccccc3c2=O)cc1,-1%,x,x,-11%,3%,-20%
CCC1(C)OC(c2ccccc2)=C/C(=C/C=C2C(=O)NC(=O)NC2=O)O1 (stereo not drawn),-5%,3%,10,31%,u,u
O=C(Nc1ccc(Cl)cc1)Nc1ccc(Cl)c(C(F)(F)F)c1,x,x,x,x,4.7µM*,3.3µM*
CCCCCCn1c(N)c(C(=O)NCCN2CCOCC2)c2nc3ccccc3nc21,-89%,4%,-73*,16µM*,21µM*,u
CCN(CC)CCNC(=O)c1c(O)c2ccccc2n(Cc2ccccc2)c1=O,-20%,3%,-6,-17%,18µM*,16µM*
COC(=O)c1cn(CCOc2ccccc2)c2ccccc12,-5%,-5%,-15,1%,u,u
CC(C)c1ccc2[nH]c(O)c(N=NC(=O)c3cccc(S(=O)(=O)Nc4ccc(Cl)cc4)c3)c2c1,6%,-2%,-25,-27%,12µM*,10µM*
Cc1ccc(O)c([C@H](CCN(C(C)C)C(C)C)c2ccccc2)c1,-53%,4%,-24,-2%,21µM*!,u
CN1CCN(P(=O)(c2ccccc2)c2nc3ccccc3s2)CC1 (stereo not drawn),2%,0%,-7,5%,-2%,-9%
COC(=O)C1(C(=O)OC)C[C@H](c2ccc(OC)cc2)N(Cc2ccccc2OC)[C@@H]1c1cccs1,x,x,u,x,16µM*,21µM*
Cc1ccc(-n2c(/C=C\c3ccc(F)cc3)nc3ccccc3c2=O)cc1Cl,6%,5%,x,u,15µM*,16µM*
CC(C)NC[C@H](O)c1ccc(O)c(O)c1,5%,u,-21,22%,4.7µM*!,8.4µM*!
Cc1ccc(N2CC(C(=O)Nc3cc(S(=O)(=O)N4CCCCC4)ccc3C)CC2=O)cc1 (stereo not drawn),-12%,x,-20,-21%,u,5.8µM*
CC(=O)NC1CCSC1=O (stereo not drawn),x,x,x,x,8%[21.1 µM],0%[21.1 µM]
C=C(CC1(CNP(=O)(c2ccccc2)c2ccccc2)CC1)c1ccccc1,x,6%,x,x,x,x
Cc1ccnc(NS(=O)(=O)c2cc([N+](=O)[O-])ccc2C)c1,7%,5%,26,u,20%,-17%
CCN(CC)c1ncnc2c1ncn2[C@@H]1O[C@H](COP(=O)(O)OP(=O)(O)C(Br)(Br)P(=O)(O)O)[C@@H](O)[C@H]1O,x,8%[56.1 µM],x,x,x,x
CCCCn1c(O)c(C(CC)=NCc2cc(OC)cc(OC)c2)c(=O)[nH]c1=O,-17%,0%,-10,-23%,u,23µM*
COC(=O)c1ccc(N=C(c2ccccc2)c2c(O)n(C)c(=O)n(C)c2=O)cc1,21%,x,-7,28%,u,23µM*
COc1ccc(C2NCc3ccccc3-n3cccc32)cc1 (stereo not drawn),-37%,7%,u,-23%,u,u
C=C(Cl)CSC(=S)N(CC)CC,-19%,-16%,6,2%,5.2µM*,3.3µM*
SMILES,HepG2 tox,TDP1 inh,IL-1B inflam inh,TGFb inhibitor,TDP1 cell CPT,DT40 TDP1 no CPT
Cc1ncc([N+](=O)[O-])n1CCOC(N)=O,-16%,3%,-3,-4%,4%,-5%
Oc1ccc(-[n+]2c(-c3ccccc3)cc(-c3ccccc3)cc2-c2ccccc2)cc1,-35%,3%,-95*,u,1.2µM*,0.65µM*
CCOP(=O)(CCP(=O)(OCC)OCC)OCC.C[CH2][Sn]([Cl])([Cl])[CH2]C,2%,x,-100*,u,0.73µM*,0.82µM*
COC(=O)C1=C(c2ccc(F)cc2OCc2ccccc2)C[C@@H]2CC[C@H]1N2C,-16%,0%,-18,-17%,23µM*,16µM*
CC1CC[C@@]2(NC1)O[C@@H]1C[C@H]3C4CC=C5C[C@@H](O)CC[C@]5(C)C4CC[C@]3(C)[C@H]1[C@@H]2C (stereo partly drawn),x,-2%,x,x,12%,-24%
CCN(CC)P(c1n(C)cc[n+]1C)N(CC)CC,-9%,-2%,15,1%,u,23µM*
O=C1CN=C(c2ccccc2Cl)c2cc(Br)ccc2N1,-10%,x,33,0%,15%,u
Oc1cc2c(cc1O)[C@H]1c3ccccc3CN[C@@H]1CC2,15%,0%,x,54%,14µM*,13µM*
C[C@@H]1CN([C@H](C)CO)C(=O)c2c(c3ccccc3n2C)-c2ccccc2CO[C@H]1CN(C)C(=O)c1cc(Cl)cc(Cl)c1,-17%,x,6,-3%,-24%,u
CCC(=Nc1ccc2c(c1)CCC2)c1c(O)n(C2CCCCC2)c(=O)[nH]c1=O,-2%,5%,20,0%,29µM*,18µM*
Cc1c(C(=O)NCc2cccc(C(F)(F)F)c2)sc(=O)n1Cc1ccc(C(=O)N(C)C)cc1,4%,x,-16,-12%,u,15µM*
CC(=O)NCC(N)C(=O)c1ccc(C)cc1 (stereo not drawn),x,x,x,x,u,16µM*
Cc1ccc(C(=O)Nc2ccncc2)cc1S(=O)(=O)N1CCCCC1,-1%,x,32,-24%,23µM*,18µM*
